The values below come from ChEMBL document CHEMBL1157539, “Thousands of chemical starting points for antimalarial lead identification” (Nature, 2010).

Holding throughout (type): functional
Test [1] has as its system Plasmodium falciparum. The experiment in a line: GSK_TCMDC: Inhibition of Plasmodium falciparum 3D7 in whole red blood cells, using parasite LDH activity as an index of growth. Test compounds present at 2uM.
In test [2] the test system is Plasmodium falciparum. The test can be described thus: GSK_TCMDC: Inhibition of Plasmodium falciparum Dd2 in whole red blood cells, using parasite LDH activity as an index of growth. Test compounds present at 2uM.
The subject of the next test is HepG2. The experiment in a line: GSK_TCMDC: Percent inhibition of human HepG2 cell line. Test compounds present at 10uM.

What is called Inhibition is how much of the control response was suppressed.

For `Cl.N=C(N)c1ccc(NC(=O)Cc2nc3cc(C(=N)N)ccc3[nH]2)cc1`, the figures for the Inhibition with Plasmodium falciparum [1], with Plasmodium falciparum [2] and with HepG2 were 87%, 81% and 4%, respectively.
Take `CCCc1ccc(S(=O)(=O)NC2CCN(C(=O)Nc3ccc(I)cc3)CC2)cc1`: the Inhibition in the test on Plasmodium falciparum [1] is reported as 97%; in the test with Plasmodium falciparum [2], 0%; in the test with HepG2, 8%.
In the same order, the values of `CCC(COCc1ccc(Cl)cc1)N(C)CCN(C)C(CC)COCc1ccc(Cl)cc1.Cl` (stereo unspecified) are 95%, 78% and 89%.
As to `Cc1c(CNCCCNc2cc(=O)c3ccccc3[nH]2)sc(C(F)=C(F)F)c1Br.Cl`, the Inhibition in the test on Plasmodium falciparum [1] is 94%; in the test with Plasmodium falciparum [2], 18%; with HepG2 it was 7%.
Taken in the same sequence, the figures for `CO/C(=C\C=C\c1cc2cc(Cl)c(Cl)cc2[nH]1)C(=O)NCCCN1CCN(c2cccc(O)c2)CC1` were 91%, 100% and 46%.
In the same order, the values of `CCn1c(Sc2ccc(C#N)c([N+](=O)[O-])c2)nnc1-c1ccc(Cl)cc1` are 97%, 93% and 0%.
Taken in the same sequence, the figures for `CN(CCCc1c[nH]c2ccccc12)CCC1CCC(NC(=O)/C=C/c2ccc(Cl)c(Cl)c2)CC1` (stereo unspecified) were 99%, 63% and 38%.
For `Cc1cc(NC(=O)c2cccs2)ccc1OC1CCN(Cc2ccccc2)CC1.O=C(O)C(F)(F)F`, the Inhibition with Plasmodium falciparum [1] is recorded as 95%; with Plasmodium falciparum [2], 91%; in the test with HepG2, 10%.
Turning to `NCCNc1ccc([N+](=O)[O-])cc1C(=O)Nc1cccc(Cl)c1`, the Inhibition with Plasmodium falciparum [1] came out at 85%; in the test with Plasmodium falciparum [2], 7%; in the test with HepG2, 23%.
In the same order, the values of `COc1ccc(CN2CCC(CNCc3cccc(-c4ccccc4)c3)CC2)cc1.O=C(O)C(F)(F)F` are 100%, 92% and 96%.
In the same order, the values of `CC(C)c1ccc(NS(=O)(=O)c2cccc(C(=O)NC3CCN(CC4CCCCC4)CC3)c2)cc1.O=C(O)C(F)(F)F` are 93%, 69% and 71%.
Taken in the same sequence, the figures for `Cc1nc2nc(N)nc(N)c2c(C)c1Cc1cccc(C#N)c1.Cl` were 97%, 1% and 64%.
Consider `Cl.Oc1ccc2c(c1CNC1CCCCC1)CCCC2`, for which the Inhibition in the test on Plasmodium falciparum [1] came to 98%; with Plasmodium falciparum [2], 94%; in the test with HepG2 it was 0%.
Taken in the same sequence, the figures for `COC(=O)c1ccc(N2CCN(CCCCNC(=O)c3ccc(NC(=O)c4ccc(Cl)cc4)cc3)CC2)c(OC)c1` were 82%, 1% and 11%.
Taken in the same sequence, the figures for `COc1ccc(NC(=O)/C=C/c2ccc(-c3ccccc3)cc2)cc1N1CCN(C)CC1.O=C(O)C(=O)O` were 90%, 46% and 21%.
Taken in the same sequence, the figures for `CCn1ccc2c(N3CCCC3=O)cc(C(=O)N[C@@H](Cc3ccccc3)[C@H](O)CNC3CCCCC3)cc21` were 99%, 98% and 12%.
As to `CC(C)(C)Nc1cc(C(=O)N[C@@H](Cc2ccccc2)[C@H](O)CNC2CCOCC2)cc(N2CCCCS2(=O)=O)c1`, the Inhibition in the test on Plasmodium falciparum [1] amounted to 99%; in the test on Plasmodium falciparum [2], 98%; in the test on HepG2, 0%.
In the same order, the values of `Cl.NOCCCOc1ccc(Cl)cc1` are 98%, 0% and 12%.
With `COc1cc(CN=C(S)NN=C(C)c2ccccn2)cc(OC)c1OC`, the Inhibition amounted to 99% in the test on Plasmodium falciparum [1], 92% with Plasmodium falciparum [2] and 45% with HepG2.
Turning to `Clc1cc(Nc2ncnc3cc(C#C[C@H]4CCCN4)sc23)cc2nc(Cc3ccccc3)[nH]c12.O=C(O)C(F)(F)F`, the Inhibition with Plasmodium falciparum [1] worked out at 91%; in the test with Plasmodium falciparum [2], 57%; in the test with HepG2, 29%.
In the same order, the values of `COc1csc2cc(Br)ccc12` are 100%, 0% and 6%.
As to `COc1ccc(CNCc2ccc(-c3cccc(-c4nc5cc(C(F)(F)F)ccc5[nH]4)c3)cc2)cc1.O=C(O)C(F)(F)F`, the values for the Inhibition with Plasmodium falciparum [1], in the test with Plasmodium falciparum [2] and in the test with HepG2 were 100%, 100% and 59%, respectively.
For `COc1cc2cc(Cc3cnc(N)nc3N)ccc2c(OC)c1OC.Cl`, the values for the Inhibition in the test on Plasmodium falciparum [1], with Plasmodium falciparum [2] and in the test with HepG2 were 97%, 2% and 1%, respectively.
Taken in the same sequence, the figures for `COc1cccc(CNC[C@@H](O)[C@H](Cc2ccccc2)NC(=O)c2cc(NC(C)C)cc(N3CCCCS3(=O)=O)c2)c1.O=CO` were 89%, 97% and 1%.
In the same order, the values of `COc1ccc(NC(=O)Nc2ccc(-c3ccccc3)cc2)cc1Cn1cnc(N2CCCNCC2)cc1=O.O=C(O)C(F)(F)F` are 100%, 38% and 24%.
Regarding `O=C(NCCN1CCOCC1)c1ccc(N2CCC(Oc3ccc4ccccc4c3)CC2)nc1`, the Inhibition is on record as 92% in the test with Plasmodium falciparum [1], 30% in the test with Plasmodium falciparum [2] and 1% in the test on HepG2.
Taken in the same sequence, the figures for `COc1ccc2nc(-c3ccccc3)cc(N/N=C/c3ccc([N+](=O)[O-])cc3)c2c1` were 100%, 100% and 89%.
For `O=C(Nc1cc(C(F)(F)F)ccc1-n1cncn1)C1(c2ccccc2)CC1`, the figures for the Inhibition with Plasmodium falciparum [1], in the test with Plasmodium falciparum [2] and with HepG2 were 100%, 100% and 11%, respectively.
For the compound `CCN(CCCN1CCCCC1)c1cc(C)nc(Nc2ccc(Oc3ccccc3)cc2)n1.O=C(O)C(F)(F)F`, the figures for the Inhibition in the test with Plasmodium falciparum [1], in the test with Plasmodium falciparum [2] and with HepG2 were 100%, 99% and 50%, respectively.
Taken in the same sequence, the figures for `Cc1ccc(NC(=O)c2ccc3ncccc3c2)cc1OC1CCN(Cc2ccsc2)C1.O=C(O)C(F)(F)F` (stereo unspecified) were 88%, 49% and 5%.
In the same order, the values of `O=C(Cn1nc(Br)nc1[N+](=O)[O-])NCC1CCCCC1` are 96%, 57% and 0%.
Taken in the same sequence, the figures for `Cl.c1cc2[nH]c(CCCCCc3nc4cc(C5=N[C@@H]6CCCC[C@@H]6N5)ccc4[nH]3)nc2cc1C1=N[C@@H]2CCCC[C@@H]2N1` were 96%, 98% and 8%.
Take `FC(F)(F)c1cnc(Sc2nnc(-c3ccco3)o2)c(Cl)c1`: the Inhibition with Plasmodium falciparum [1] is listed as 98%; with Plasmodium falciparum [2] it was 97%; with HepG2, 0%.
In the same order, the values of `COc1cc(NC(=O)c2ccc(-c3ccc(C(C)=O)cc3)s2)ccc1OCCN1CCCC1` are 100%, 63% and 31%.
`CN1CCN(CCCNCc2ccccc2-c2cccc(CNCc3ccc4c(c3)OCO4)c2)CC1.O=C(O)C(F)(F)F`: the figures for the Inhibition with Plasmodium falciparum [1], in the test with Plasmodium falciparum [2] and in the test with HepG2 were 100%, 7% and 34%, respectively.
For the compound `Nc1nc(N)c2c(CCc3ccc(Cl)c(Cl)c3)cccc2n1`, the Inhibition stood at 100% with Plasmodium falciparum [1], 83% with Plasmodium falciparum [2] and 51% in the test on HepG2.
For `Cn1nccc1C(=O)NCCNCc1cccc(-c2cccc(-c3nc4cc(C(F)(F)F)ccc4[nH]3)c2)c1.O=C(O)C(F)(F)F`, the Inhibition in the test on Plasmodium falciparum [1] is given as 100%; with Plasmodium falciparum [2], 99%; in the test on HepG2, 39%.
In the same order, the values of `CN(C)c1ccc(C=C2SC(=N)N(c3nccs3)C2=O)cc1` are 97%, 50% and 38%.
In the case of `CCc1c(C(=O)NC2CCC(N3CCC(c4ccccc4OC)CC3)CC2)[nH]c2ccc(Br)cc12` (stereo unspecified), the Inhibition was determined as 100% with Plasmodium falciparum [1], 98% in the test on Plasmodium falciparum [2] and 85% with HepG2.
In the same order, the values of `CS(=O)(=O)NCCCNCc1cccc(-c2ccc(-c3nc4ccccc4[nH]3)s2)c1.O=C(O)C(F)(F)F` are 90%, 0% and 24%.
With `Cc1ccc(C(O)CNc2ccnc(Nc3cccc(-c4csc(C)n4)c3)n2)cc1` (stereo unspecified), the Inhibition with Plasmodium falciparum [1] is 92%; with Plasmodium falciparum [2], 31%; in the test with HepG2 it was 17%.
For `Cc1cccc(Cn2c(C(N)=O)nn(-c3ccc([N+](=O)[O-])cc3C#N)c2=S)c1`, the Inhibition with Plasmodium falciparum [1] was 100%; in the test with Plasmodium falciparum [2] it was 48%; in the test on HepG2 it was 1%.
In the same order, the values of `CNCCNc1nccc(N2CCc3ncnc(Nc4ccc(OCc5cccc(F)c5)c(Cl)c4)c3C2)n1` are 100%, 98% and 30%.
In the same order, the values of `Cc1cc(N)nc2ccc(-c3ccc(CCN)cc3)cc12` are 100%, 48% and 31%.
On to `CC(C)(C)c1ccc(CNC(=O)COc2ccc(-c3nnc(-c4cccc([N+](=O)[O-])c4)o3)cc2[N+](=O)[O-])cc1`, for which the Inhibition stood at 93% in the test with Plasmodium falciparum [1], 25% with Plasmodium falciparum [2] and 10% in the test with HepG2.
As for `CCn1c(SC)nnc1C1CCCN(CC(=O)Nc2nc3ccc(OC)cc3s2)C1` (stereo unspecified), the Inhibition amounted to 97% with Plasmodium falciparum [1], 81% in the test on Plasmodium falciparum [2] and 0% with HepG2.
With `O=C(Nc1ccccc1)N(Cc1ccccc1-c1cccc(CNCCc2ccccc2)c1)C1CCN(Cc2ccccc2)CC1.O=C(O)C(F)(F)F`, the Inhibition is listed as 100% with Plasmodium falciparum [1], 59% with Plasmodium falciparum [2] and 95% with HepG2.
For the compound `CCC[C@@H]([C@@H](CC1CCCCC1)C(=O)N[C@H](C(=O)Nc1nccs1)[C@H](C)O)N(O)C=O`, the results for the Inhibition in the test on Plasmodium falciparum [1], with Plasmodium falciparum [2] and in the test on HepG2 were 99%, 75% and 0%, respectively.
As for `Cc1ccc2nc(-c3ccc(/C=C/C(=O)NC4CCN(Cc5ccccc5)CC4)cc3)[nH]c2c1C`, the Inhibition in the test with Plasmodium falciparum [1] was determined as 100%; with Plasmodium falciparum [2], 92%; with HepG2, 22%.
As to `O=C(O)C(F)(F)F.c1cnc2ccc(NCc3ccc(-c4ccc(CNC5CCCC5)cc4)cc3)cc2c1`, the Inhibition with Plasmodium falciparum [1] worked out at 97%; with Plasmodium falciparum [2], 21%; in the test on HepG2 it was 27%.
In the same order, the values of `COc1ccc(CNCc2cccc(-c3ccc(-c4nc5ccccc5[nH]4)s3)c2)cc1.O=C(O)C(F)(F)F` are 90%, 52% and 14%.
On to `COc1cc(OC)cc(C(=O)Nc2nc(-c3ccccn3)cs2)c1`, for which the Inhibition stood at 97% in the test with Plasmodium falciparum [1], 72% with Plasmodium falciparum [2] and 47% in the test with HepG2.
Taken in the same sequence, the figures for `COc1cc(C(F)(F)F)nc2c(CNCCCNc3cc(=O)c4ccccc4[nH]3)scc12.Cl` were 92%, 16% and 0%.
Taken in the same sequence, the figures for `COc1ccc2cc(C(c3nnnn3CC3CCCO3)N3CCc4ccccc43)c(=O)[nH]c2c1` (stereo unspecified) were 94%, 3% and 0%.
Taken in the same sequence, the figures for `Oc1cc2c(cc1CN1CCN(Cc3cccs3)CC1)CCC2` were 99%, 91% and 10%.
With `CCOc1cc(C(=O)Nc2ccc3nc(N(CC)CC)cc(C)c3c2)cc(OCC)c1OCC`, the Inhibition with Plasmodium falciparum [1] is 98%; with Plasmodium falciparum [2], 9%; with HepG2, 16%.
For the compound `Fc1ccc2[nH]c(-c3ccc(-c4ccc(CNCCN5CCNCC5)cc4)s3)nc2c1.O=C(O)C(F)(F)F`, the values for the Inhibition with Plasmodium falciparum [1], in the test with Plasmodium falciparum [2] and in the test on HepG2 were 96%, 2% and 24%, respectively.
Taken in the same sequence, the figures for `O=C(N[C@H]1CCN(CCc2ccc(O[C@H]3CCNC3)c(Cl)c2)C1)c1ccc(Cl)c(Cl)c1.O=C(O)C(F)(F)F` were 100%, 0% and 26%.
`NC1CCN(c2nc(NCCc3ccc(O)cc3)nc(NCc3ccccc3-c3ccccc3)n2)CC1.O=C(O)C(F)(F)F`: the Inhibition was 99% in the test on Plasmodium falciparum [1], 32% with Plasmodium falciparum [2] and 14% in the test with HepG2.
Turning to `CSC1=NC(=Nc2c(C)cccc2C)C2(CCC(C(C)(C)C)CC2)N1c1ccc(O)cc1.I` (stereo unspecified), the Inhibition in the test on Plasmodium falciparum [1] was found to be 97%; with Plasmodium falciparum [2], 93%; in the test with HepG2 it was 5%.
For the compound `Cn1nc2ccc3ccccc3c2nc1=N.I`, the Inhibition in the test with Plasmodium falciparum [1] is 91%; in the test on Plasmodium falciparum [2] it was 85%; with HepG2, 100%.
Taken in the same sequence, the figures for `Cl.O=C(C(=O)c1ccc(Nc2ccnc3cc(-c4ccccn4)ccc23)cc1)c1ccccc1` were 93%, 34% and 22%.
